# Results reported in the supplement of paper PMC12645437, “Orthogonal IMiD-Degron Pairs Induce Selective Protein Degradation in Cells” (ACS Chemical Biology, 2025).
# Over roughly 8,300 sequences, “log2 fold change of degron read counts, EGFP-low vs EGFP+ sorted cells (limma voom), compound-induced degradation” has its median near -1.1; the highest 2% begin near 3.2. Many of the other results were omitted from the sample, so the highest values are more common in it than they were.
# T1: CRBN, Q96SW2
# T1 chain: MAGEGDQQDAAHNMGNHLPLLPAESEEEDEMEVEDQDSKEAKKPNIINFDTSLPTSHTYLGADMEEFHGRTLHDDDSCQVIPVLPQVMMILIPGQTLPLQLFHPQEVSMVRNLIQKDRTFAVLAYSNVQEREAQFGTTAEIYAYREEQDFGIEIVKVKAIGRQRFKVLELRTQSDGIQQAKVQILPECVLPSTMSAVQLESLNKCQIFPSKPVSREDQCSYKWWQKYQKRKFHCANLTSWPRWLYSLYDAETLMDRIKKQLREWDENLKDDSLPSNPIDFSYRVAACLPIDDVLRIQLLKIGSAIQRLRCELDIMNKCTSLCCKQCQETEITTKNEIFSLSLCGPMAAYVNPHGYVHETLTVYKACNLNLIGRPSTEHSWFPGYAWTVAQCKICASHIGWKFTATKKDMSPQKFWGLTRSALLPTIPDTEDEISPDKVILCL
# Target: T1, CRBN, Q96SW2
# Experiment: log2 fold change of degron read counts, EGFP-low vs EGFP+ sorted cells (limma voom), compound-induced degradation; higher = more compound-induced degradation of the degron-EGFP fusion; degrons are variants of IKZF1/3 zinc finger 2; compound dose not given here
# Conditions: Jurkat, 18 h
# Protocol: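 Pooled library of 8380 IKZF3 ZF2 degron mutants (positions 146-167 varied within the IKZF3 130-189 degron; only the varied core is printed, flanks not printed) fused to EGFP with IRES-mCherry, lentivirally expressed in Jurkat cells. mCherry+ cells were treated with one IMiD compound for 18 h (dose not stated) and FACS-sorted into EGFP-low and EGFP+ populations. Degron sequences were counted by NGS, and log2FC (EGFP-low vs EGFP+) was estimated by limma voom over 3 biological replicates.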
# [1] = compound: compound 19 (5-tert-butyl-thalidomide)
# [2] = compound: compound 22 (5-morpholino-thalidomide)
# [3] = compound: compound 33 (diphenyl IMiD analogue)
# 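Also: pooled lentiviral library of zinc finger degron-EGFP fusions in mCherry-positive Jurkat cells, FACS-sorted after compound exposure, with degron abundance counted by next-generation sequencing.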
Sequence,log2 fold change of degron read counts [1],log2 fold change of degron read counts [2],log2 fold change of degron read counts [3],log2 fold change of degron read counts (compound: thalidomide)
"FFCPICGHDFTQKGNLLRHIKL [46F_47F_49P_50I_52G_53H_54D_55F_67L_, Q9UKT9]",-2.5,-3.06,-2.39,-2.25
"FLCEICGAYFTQKGNLLRHIKL [46F_47L_49E_50I_52G_53A_54Y_55F_67L_, Q9UKT9]",0.402,-0.763,0.888,1.03
"FMCNICGAPFTQKGNLLRHIKL [46F_47M_49N_50I_52G_53A_54P_55F_67L_, Q9UKT9]",2.52,3.05,3.24,2.42
"FKCNICGAPFTQKGNLLRHIKL [46F_47K_49N_50I_52G_53A_54P_55F_67L_, Q9UKT9]",1.75,0.553,-1.66,1.84
"FACNICGAPFTQKGNLLRHIKL [46F_47A_49N_50I_52G_53A_54P_55F_67L_, Q9UKT9]",3,2.25,0.28,1.19
"FQCNICGAPFTQKGNLLRHIKL [46F_47Q_49N_50I_52G_53A_54P_55F_67L_, Q9UKT9]",2.35,3.09,1.74,3.71
"FHCNICGAPFTQKGNLLRHIKL [46F_47H_49N_50I_52G_53A_54P_55F_67L_, Q9UKT9]",3.64,3.01,1.94,1.11
"FSCNICGAPFTQKGNLLRHIKL [46F_47S_49N_50I_52G_53A_54P_55F_67L_, Q9UKT9]",2.52,2.26,1.18,1.71
"FDCNICGAPFTQKGNLLRHIKL [46F_47D_49N_50I_52G_53A_54P_55F_67L_, Q9UKT9]",0.00765,0.55,-0.25,0.701
"FHCNQCGAPFTQKGNLLRHIKL [46F_47H_49N_50Q_52G_53A_54P_55F_67L_, Q9UKT9]",-0.273,-1.39,-1.33,-1.72
"FFCNICGAPFTQKGNLLRHIKL [46F_47F_49N_50I_52G_53A_54P_55F_67L_, Q9UKT9]",3.82,3.29,1.81,0.893
"FWCEICGRFFTQKGNLLRHIKL [46F_47W_49E_50I_52G_53R_54F_55F_67L_, Q9UKT9]",1.04,1.16,0.269,-0.94
"FVCNQCGHRFTQKGNLLRHIKL [46F_47V_49N_50Q_52G_53H_54R_55F_67L_, Q9UKT9]",-2.83,-3,-2.59,-2.33
"FWCPICGHTFTQKGNLLRHIKL [46F_47W_49P_50I_52G_53H_54T_55F_67L_, Q9UKT9]",-1.68,-1.6,-1.41,-2.18
"FVCEQCGADFTQKGNLLRHIKL [46F_47V_49E_50Q_52G_53A_54D_55F_67L_, Q9UKT9]",-3.51,-2.64,-2.37,-2.14
"FCCNICGAKFTQKGNLLRHIKL [46F_47C_49N_50I_52G_53A_54K_55F_67L_, Q9UKT9]",1.13,0.951,-1.32,1.19
"FKCPICGRAFTQKGNLLRHIKL [46F_47K_49P_50I_52G_53R_54A_55F_67L_, Q9UKT9]",-2.37,-1.6,-2.65,-0.307
"FYCPVCGAAFTQKGNLLRHIKL [46F_47Y_49P_50V_52G_53A_54A_55F_67L_, Q9UKT9]",2.93,2.85,2.36,0.969
"FWCNVCGAAFTQKGNLLRHIKL [46F_47W_49N_50V_52G_53A_54A_55F_67L_, Q9UKT9]",1.25,2.85,1.15,-0.34
"FCCEVCGAAFTQKGNLLRHIKL [46F_47C_49E_50V_52G_53A_54A_55F_67L_, Q9UKT9]",3.57,2.96,2.1,2.35
"FQCEVCGAAFTQKGNLLRHIKL [46F_47Q_49E_50V_52G_53A_54A_55F_67L_, Q9UKT9]",2.72,3.34,2.22,3.65
"FYCNVCGAAFTQKGNLLRHIKL [46F_47Y_49N_50V_52G_53A_54A_55F_67L_, Q9UKT9]",1.57,2.01,1.33,-0.954
"FYCEVCGAAFTQKGNLLRHIKL [46F_47Y_49E_50V_52G_53A_54A_55F_67L_, Q9UKT9]",3.87,3.7,2.98,1.8
"FMCEVCGAAFTQKGNLLRHIKL [46F_47M_49E_50V_52G_53A_54A_55F_67L_, Q9UKT9]",2.23,2.48,2.75,2.28
"FHCEVCGAAFTQKGNLLRHIKL [46F_47H_49E_50V_52G_53A_54A_55F_67L_, Q9UKT9]",3.08,2.89,1.84,0.737
"FGCEVCGAAFTQKGNLLRHIKL [46F_47G_49E_50V_52G_53A_54A_55F_67L_, Q9UKT9]",2.88,2.24,1.96,1.02
"FWCEVCGAAFTQKGNLLRHIKL [46F_47W_49E_50V_52G_53A_54A_55F_67L_, Q9UKT9]",3.39,3.9,2.77,1.54
"FCCNVCGAAFTQKGNLLRHIKL [46F_47C_49N_50V_52G_53A_54A_55F_67L_, Q9UKT9]",0.855,0.945,0.918,0.447
"FNCEVCGAAFTQKGNLLRHIKL [46F_47N_49E_50V_52G_53A_54A_55F_67L_, Q9UKT9]",3.07,1.6,0.0337,0.576
